Laboratory results: PubChem BioAssay AID588342 (National Center for Advancing Translational Sciences (NCATS), 2011)
Among all 360,000 compounds or so, about 25,000 (6.9%) were called active. Where a call stands in place of a potency, no number is given. Another 9% or so got no clear call; they are omitted. Calls come from the whole dose curve; as a rule, active = well fitted inhibition curve with a large enough effect; inconclusive = small, poorly fitted or top-dose-only effect; inactive = flat fitted curve, though single readings scatter. The sample as a whole holds a higher share of actives than the screen did.

Biological target: Luciferin 4-monooxygenase (Photinus pyralis) (UniProt P08659)
Experiment: qHTS profiling assay for firefly luciferase inhibitor/activator using purifed enzyme and Km concentrations of substrates (counterscreen for miR-21 project); note: nearly all actives have a fitted effect of over 55% in size
Conditions: purified FLuc, luminescence inhibition; series mostly up to 57.5 µM
Summary of the method: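 Biochemical qHTS of compounds, final roughly 60 µM downward over six points, against 10 nM purified firefly luciferase using Km concentrations of substrates (10 uM D-luciferin, 10 uM ATP) in Tris acetate pH 7.5 buffer; luminescence output.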
Potency is the fitted concentration of half-maximal effect.

Chain of Luciferin 4-monooxygenase (Photinus pyralis) (P08659 whole entry, looked up): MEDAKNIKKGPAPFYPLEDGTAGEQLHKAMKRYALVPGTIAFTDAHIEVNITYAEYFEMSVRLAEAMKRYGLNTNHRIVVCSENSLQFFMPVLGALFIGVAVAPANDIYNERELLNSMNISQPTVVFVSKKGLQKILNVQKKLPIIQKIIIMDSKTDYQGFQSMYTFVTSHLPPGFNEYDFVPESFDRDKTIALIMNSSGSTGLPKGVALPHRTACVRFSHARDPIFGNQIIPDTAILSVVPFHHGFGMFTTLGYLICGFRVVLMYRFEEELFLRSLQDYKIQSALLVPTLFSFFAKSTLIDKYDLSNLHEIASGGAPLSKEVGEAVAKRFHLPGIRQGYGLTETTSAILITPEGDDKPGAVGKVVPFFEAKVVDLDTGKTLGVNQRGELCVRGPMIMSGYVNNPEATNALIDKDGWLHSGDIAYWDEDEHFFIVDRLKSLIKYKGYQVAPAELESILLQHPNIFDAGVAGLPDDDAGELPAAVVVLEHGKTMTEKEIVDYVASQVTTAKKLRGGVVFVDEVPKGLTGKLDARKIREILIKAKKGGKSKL

| SMILES | Potency |
| --- | --- |
| CSc1ccc(/C=N/NC(=O)c2cccc(Cl)c2)cc1 | 5.36 µM (active) |
| O=C(C1CCCN(S(=O)(=O)c2cccc3nonc23)C1)N1CCN(c2ccccc2F)CC1 (centres undefined) | inactive |
| CCOc1ccc(C(=O)Nc2ccc3nc4c(c(Nc5ccccc5OC)c3c2)CCCC4)cc1 | inactive |
| Oc1c(Br)cccc1/C=N/Nc1c(F)c(F)c(F)c(F)c1F | inactive |
| O=S(=O)(c1ccc(Cl)cc1)c1nnn2c1nc(NC1CCCC1)c1sccc12 | inactive |
| CCOC(=O)C1=C(c2ccccc2)O/C(=C(/C(=O)OC)C(F)(F)F)S1 | inactive |
| Cc1cc(N2CCN(c3cccc(C(F)(F)F)c3)CC2)n2nc(-c3ccccc3)nc2n1 | inactive |
| O=C(O)/C=C\C(=O)Nc1ccc(OCc2ccccc2)cc1 | 19 µM (active) |
| Cc1ccc(C)c(C(C)NC(=O)C2CCCO2)c1 (centres undefined) | inactive |
| COc1cccc(CNC(=O)c2ccc3c(c2)sc2nc(-c4cccc(OC)c4)cn23)c1 | inactive |
| CCn1c(=O)c(=O)[nH]c2c(=O)oc3ccc(S(=O)(=O)Nc4ccc(OC)cc4)cc3c21 | inactive |
| Cc1ccccc1OCc1nnc(SCC(=O)N2c3ccccc3Sc3ccc(Cl)cc32)o1 | inactive |
| COCC(C)NS(=O)(=O)c1ccc(N2CCCCS2(=O)=O)cc1 (centres undefined) | inactive |
| Cc1cc(S(=O)(=O)N2CCOCC2)ccc1OCC(=O)N1CCOCC1 | inactive |
| CCOc1ccc(/C=C(\C#N)c2nc3ccccc3c(=O)[nH]2)cc1OC | inactive |
| C=CCN1CCN(C(=O)CCCc2ccccc2)CC1 | 2.13 µM (active) |
| CC(=O)Cn1ncc(N2CCOCC2)c(Br)c1=O | inactive |
| CN(C)S(=O)(=O)c1ccc(NC(=O)COC(=O)c2n[nH]c3ccccc23)cc1 | inactive |
| Cc1cc(C(=O)N/N=C/c2ccccc2[N+](=O)[O-])c(C)o1 | 16.9 µM (active) |
| COc1ccc2[nH]c3ccc(OC)cc3c2c1 | 21.3 µM (active) |
| O=c1c(-c2cccc(Cl)c2)c[nH]n1-c1ccccc1 | 26.9 µM (active) |
| CCN(CC)c1ccc2cc(C(N)=O)/c(=N\NC(=O)c3ccncc3)oc2c1 | 16.9 µM (active) |
| NS(=O)(=O)c1ccc(NC(=S)N2CCCC2)cc1 | inactive |
| O=C(c1cn(-c2ccccc2)nc1-c1cccnc1)N1CCN(S(=O)(=O)c2ccccc2F)CC1 | inactive |
| COc1ccc(N2CCN(c3cc(C)nc4nncn34)CC2)cc1 | inactive |
| COC(=O)c1ccccc1NC(=O)Cn1c(=O)cc(C)c2c(C)nn(-c3cccc(Cl)c3C)c21 | inactive |

| SMILES | Potency |
| --- | --- |
| CC(C)CN(C(=O)CSc1ncnc2sccc12)C1CCS(=O)(=O)C1 (centres undefined) | inactive |
| COc1ccc(-n2c(-c3ccc(OC)c(OC)c3)n[nH]c2=S)cc1 | inactive |
| CCOc1ccccc1-c1cc(C(=O)N/N=C(\C)c2cccnc2)c2ccccc2n1 | inactive |
| CSCCNC(=O)c1ccc2nc(Cc3ccccc3F)oc2c1 | 19 µM (active) |
| COc1ccccc1N1CCN(CCCNC(=O)c2cnn(-c3ccccc3Cl)c2C2CCN(C(=O)OC(C)(C)C)CC2)CC1 | inactive |
| CCOc1ccc(N(CC)C(=O)C2CCN(S(=O)(=O)c3cccc4nonc34)CC2)cc1 | inactive |
| CCOC(=O)CSc1nnc(-c2ccc([N+](=O)[O-])cc2)o1 | inactive |
| COc1ccccc1-c1nnc(SCC(N)=O)o1 | inactive |
| O=C(/C=C/c1cccc([N+](=O)[O-])c1)OCC(=O)N1CCOCC1 | inactive |
| CC(C)(C)c1ccc(C(=O)NCCC(=O)NCc2ccco2)cc1 | inactive |
| Cc1ccc(-n2[nH]c(C)c(/C=N/NC(=O)c3cccc([N+](=O)[O-])c3)c2=O)cc1C | 0.426 µM (active) |
| O=C(Cc1ccc(F)cc1)N/N=C/c1ccc2c(c1)OCO2 | inactive |
| CSc1nc(Nc2ccc(F)cc2)cc(-c2ccccc2)n1 | inactive |
| Cc1ccccc1NC(=O)Cn1c(=O)n(CCc2ccccc2)c(=O)c2ccccc21 | inactive |
| COc1ccc(NC(=O)CN(C)C(=O)c2ccc(COc3ccccc3)o2)cc1 | inactive |
| O=C(NCc1ccco1)c1nc(-c2ccccc2)n(-c2ccccc2)n1 | inactive |
| C/C(=N\Nc1nc(N2CCOCC2)nc(N2CCOCC2)n1)c1ccc([N+](=O)[O-])cc1 | inactive |
| Oc1ccc(/C=N/N(Cc2ccccc2)c2ccccc2)cc1 | inactive |
| Cc1ccc(C(=O)Nc2ccccc2F)cc1S(=O)(=O)N1CCOCC1 | inactive |
| C=CCNC(=O)c1ccc(C)c(Br)c1 | inactive |
| CC(=O)Oc1ccc2c(c1)C(=O)c1ccccc1C2=O | 8.49 µM (active) |
| CCc1cccc(NC(=O)CCC(=O)O)c1 | inactive |
| CCOc1ccccc1/C=N/Nc1nc2ccccc2o1 | inactive |
| COc1ccc2c(c1)CCc1c(C(=O)Nc3cc(C)ccc3O)noc1-2 | inactive |
| COc1ccccc1CNC(=O)COc1ccc(C)nc1[N+](=O)[O-] | inactive |
| CCOC(=O)c1ccc(NC(=O)CCS(=O)(=O)c2ccc(C)cc2)cc1 | inactive |

| SMILES | Potency |
| --- | --- |
| Cc1sc2ncnc(N3CCC(C(=O)NNC(=O)c4ccc(F)cc4)CC3)c2c1C | inactive |
| COc1cc(NC(=O)CCn2nc(C)cc2C)cc(OC)c1OC | inactive |
| Cc1cc(C)cc(NC(=O)CCS(=O)(=O)c2cc3c4c(c2)CCN4C(=O)CC3)c1 | inactive |
| COc1cc2nc(SCc3ccc(F)cc3)n3nc(CCn4c(C)nc5ccccc54)nc3c2cc1OC | inactive |
| O=C(Nc1nc(-c2cccnc2)cs1)c1ccccc1F | inactive |
| Cc1ccc(-n2cc3ccc([N+](=O)[O-])cc3n2)cc1 | 0.953 µM (active) |
| COc1ccc(CCNC(=O)COC(=O)Cc2cccc(F)c2)cc1 | inactive |
| COc1ccccc1CNC(=O)c1cc(=O)c2ccccc2o1 | inactive |
| CC(C)c1nc2cc(C(=O)NC(C)c3cnn(C)c3)ccc2o1 (centres undefined) | inactive |
| Cn1nccc1NC(=O)CC(CC(=O)O)c1ccccc1 (centres undefined) | inactive |
| O=C(NNC1=NCCC1)c1cccc(S(=O)(=O)N2CCCCC2)c1 | inactive |
| O=C(Nn1cnc2ccccc2c1=O)c1ccc([N+](=O)[O-])cc1Cl | inactive |
| C=CCn1c(C)cc(C2=NNC(=NCC)SC2)c1C | 0.151 µM (active) |
| O=C(Nc1ccccc1)N1CCN(C2c3ccccc3-c3ccccc32)CC1 | inactive |
| Cc1ccc(/C=N/NC(=O)C(NC(=O)c2ccccc2)c2n[nH]c(=O)c3ccccc23)cc1 (centres undefined) | 19 µM (active) |
| Cc1ccccc1Cn1nc(C)c(NC(=O)c2cc(-c3ccc(F)cc3)on2)c1C | inactive |
| COc1ccc(CNC(=O)c2cc3c(-c4ccccc4F)nn(C)c3s2)c(OC)c1 | inactive |
| Cc1cccc(COc2ccccc2/C=N/Nc2ccc([N+](=O)[O-])cc2)c1 | inactive |
| CCOc1cc(C(=O)O)ccc1OCCOc1ccccc1 | inactive |
| Cc1cccc(-c2oc3ccc(-c4ccc5c(c4)OCO5)cc3c2C#Cc2cncn2C)c1 | inactive |
| CCOC(=O)c1ccc(NC(=O)Cn2c(=O)n(-c3ccc(C)cc3)c(=O)c3c2cnn3C)cc1 | inactive |
| COc1ccc(OC)c(CNC(=O)CCc2nc(-c3cccs3)no2)c1 | inactive |
| CCOc1ccccc1NC(=O)CN1CCCN(Cc2cccc(Cl)c2)S1(=O)=O | inactive |
| Cc1cc2c(C)nc(N/N=C/c3ccccc3)nc2o1 | 9.53 µM (active) |
| COc1ccccc1NC(=O)c1cc(Cl)nc2ccccc12 | inactive |
| COC(=O)c1ccccc1NC(=S)NC(=O)c1ccccc1F | inactive |

| SMILES | Potency |
| --- | --- |
| CC(C)(C)c1ccc(SCCc2ccncc2)cc1 | 26.9 µM (active) |
| CN(C(=O)CSc1nnc(-c2ccc(C(C)(C)C)cc2)n1C)C1CCS(=O)(=O)C1 (centres undefined) | 15.1 µM (active) |
| Cc1cc(C)c(CN2CCN(C(=O)Cn3ccc(NC(=O)OCc4ccccc4)nc3=O)CC2)c(C)c1 | inactive |
| CCOc1ccc(S(=O)(=O)N2CCC(C(=O)NCC(=O)Nc3cccc(Cl)c3C)CC2)cc1 | inactive |
| O=C(NCCc1ccc(F)cc1)c1ccc2nccnc2c1 | 8.49 µM (active) |
| CC(C)(C)c1ccc(C(=O)N2CCC(C(=O)N3CCCCC3)CC2)cc1 | inactive |
| COc1cc(C(=O)Nc2cc(C(F)(F)F)ccc2-n2cncn2)cc(OC)c1OC | inactive |
| COc1ccc(CNC(=O)CN(Cc2ccccc2Cl)C(=O)c2csnn2)cc1 | inactive |
| O=C(CSC(=S)N1CCOCC1)c1cc(Br)cc(Br)c1O | inactive |
| Cc1ccc(-n2nc3c(c2NC(=O)c2ccc4c(c2)OCO4)CSC3)c(C)c1 | inactive |
| CCc1nc(SCC(=O)NNC(=O)c2ccc(C)cc2)c2ccccc2n1 | inactive |
| CCCn1c(C)cc(/C=C(\C#N)C(=O)OCC(=O)N(C)c2c(N)n(Cc3ccccc3)c(=O)[nH]c2=O)c1C | 10.7 µM (active) |
| COCCNc1ncnc2c1c(-c1ccccc1)cn2-c1ccc(C)c(Cl)c1 | inactive |
| COc1cccc2sc(N(CCCN(C)C)C(=O)C(c3ccccc3)c3ccccc3)nc12 | inactive |
| O=C(Nc1nc2ccc([N+](=O)[O-])cc2s1)c1ccncc1 | 1.07 µM (active) |
| CCc1nn(CC(=O)NCC(C)c2ccccc2)c(=O)c2cc3occc3n12 (centres undefined) | inactive |
| COc1cccc(NC(=O)c2csnn2)c1 | inactive |
| Cc1cc(C)cc(Nc2ncnc3onc(-c4ccc(F)cc4)c23)c1 | inactive |
| COc1ccc2[nH]c(C(=O)N/N=C/c3cc(OC)c(OC)c(OC)c3)cc2c1 | 12 µM (active) |
| CCOC(=O)N1CCN(C(=O)CNC(=O)Cc2ccc(Cl)cc2)CC1 | inactive |
| Cc1nn(-c2ccccc2)c(C)c1/C=N/NC(=O)CSc1nc2ccccc2c(=O)n1-c1ccccc1 | inactive |
| C/C(=N\NC(=O)Cc1ccccc1[N+](=O)[O-])c1cccnc1 | 15.1 µM (active) |
| O=C(OCC(O)C(O)COC(=O)c1ccccc1)c1ccccc1 (centres undefined) | inactive |
| O=c1c2cc(-c3ccccc3)sc2nc2n1N=C(c1cccs1)CS2 | 0.601 µM (active) |
| O=C(c1cnn(-c2ccc(F)cc2)c1-n1cccc1)N1CCN(c2ccc(F)cc2)CC1 | inactive |
| CC1CCN(S(=O)(=O)c2ccc3c(c2)N(CC(=O)NCc2ccccc2Cl)C(=O)CO3)CC1 | inactive |
